# Test results as given in PubChem BioAssay (NCI).
# About 83,000 compounds went through this panel and 20% of them were active in at least one assay; those are over-represented in the sample as a whole.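 Assay: single dose, 48 h. Readout: percent growth (0 = no net growth; negative = cell death). Active: <10.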 Values without a mark were called inactive. Activity calls are given as the source filed them.
# How the values were obtained:
# Test in all cases: NCI-60 one-dose screen, 48 h (100 = growth as untreated, 0 = no growth, -100 = all killed)
# Conditions in all cases: 10 µM unless noted
# NCI-H23 lung = system: NCI-H23 lung
# NCI-H226 lung = system: NCI-H226 lung
# NCI-H322M lung = system: NCI-H322M lung
# HOP-62 NSCLC = system: HOP-62 NSCLC
# NCI-H460 lung = system: NCI-H460 lung
# HOP-92 NSCLC = system: HOP-92 NSCLC
# NCI-H522 lung = system: NCI-H522 lung
# A549/ATCC NSCLC = system: A549/ATCC NSCLC
# 786-0 renal = system: 786-0 renal
# COLO 205 colon = system: COLO 205 colon
# DU-145 prostate = system: DU-145 prostate
# K-562 leukemia = system: K-562 leukemia
# MALME-3M melanoma = system: MALME-3M melanoma
# MDA-MB-231 breast = system: MDA-MB-231 breast
# RXF 393 renal = system: RXF 393 renal
# SF-268 CNS = system: SF-268 CNS
# SF-295 CNS = system: SF-295 CNS
# SF-539 CNS = system: SF-539 CNS
# UACC-257 melanoma = system: UACC-257 melanoma
# M14 melanoma = system: M14 melanoma
Compound,growth (NCI-H23 lung),growth (NCI-H226 lung),growth (NCI-H322M lung),growth (HOP-62 NSCLC),growth (NCI-H460 lung),growth (HOP-92 NSCLC),growth (NCI-H522 lung),growth (A549/ATCC NSCLC),growth (786-0 renal),growth (COLO 205 colon),growth (DU-145 prostate),growth (K-562 leukemia),growth (MALME-3M melanoma),growth (MDA-MB-231 breast),growth (RXF 393 renal),growth (SF-268 CNS),growth (SF-295 CNS),growth (SF-539 CNS),growth (UACC-257 melanoma),growth (M14 melanoma)
C=C1CC[C@@H]2[C@]3(C)COC(c4ccccc4)O[C@@H]3CC[C@@]2(C)[C@@H]1C/C=C1/C(=O)OCC1OC(C)=O (stereo not given in full),-18.5% (active),-79.8% (active),62.1%,-27.7% (active),15.1%,-36.3% (active),-90.2% (active),9.46% (active),-95.6% (active),-76.4% (active),22.5%,-39.6% (active),-54.8% (active),-83.1% (active),-87.7% (active),35.1%,-4.5% (active),-100% (active),-49.6% (active),-86.9% (active)
COc1cc(C2CC(c3cc(OC)c(OC)c(OC)c3)=NN2C(C)=O)ccc1OCc1ccc(F)cc1 (stereo not given),56.7%,49.8%,66.1%,74.2%,49%,17.3%,42.1%,50.8%,57.8%,58.5%,70.6%,28%,81.8%,61%,73.7%,72%,37.7%,61.9%,68.6%,59.9%
O=c1onc(-c2cc3ccccc3nc2Cl)n1-c1cccc2ccccc12,56.5%,40.8%,76.4%,55.6%,51.7%,38.7%,27.8%,55.5%,73.3%,56.4%,80.7%,17.6%,55.3%,29.7%,43.5%,73.8%,15.5%,52.6%,70.7%,38.3%
COc1ccc(-c2c(Nn3cnnn3)no[n+]2[O-])cc1,58.9%,83.2%,63.5%,75.2%,39.5%,26%,-14.3% (active),67.1%,53.6%,55.1%,63.1%,30.2%,62.2%,38.8%,42.5%,66.3%,51.6%,56.3%,71.8%,59.9%
CN(C)CCn1c2ccccc2c2nc3cc4ccccc4cc3nc21,16.6%,26.8%,29.6%,38.3%,-52.1% (active),43.4%,27.5%,-68% (active),-44.3% (active),17.1%,-30% (active),2.68% (active),-87.3% (active),9% (active),-42.9% (active),46.2%,-67.6% (active),-72.2% (active),18.1%,-63.3% (active)
N/C(=N\N=C\c1ccc([N+](=O)[O-])cc1)c1c(N)nc(=S)[nH]c1-c1ccc(Cl)cc1Cl,90.2%,82.1%,100%,57%,114%,2.04% (active),78.5%,101%,54.1%,115%,115%,95%,73%,77.5%,73.1%,94.9%,52.4%,74.7%,104%,102%
COc1cc(/C=C/C(=O)c2ccccc2)ccc1Oc1nc(Nc2ccc(F)cc2)nc(N(C)C)n1,46.6%,43%,61.2%,78.4%,18.1%,28.7%,29.6%,52.8%,39.6%,36.2%,53.7%,6.43% (active),41.5%,-4.47% (active),39.4%,42.3%,26.5%,-8.58% (active),21.9%,38.7%
CC1(c2cc3cc(Cl)ccc3oc2=O)NC(=O)c2c(/C=C/C(=O)OC3CC4CCC3(C)C4(C)C)cccc2N1 (stereo not given),63.4%,67%,70.5%,71.5%,67.2%,40.8%,36.8%,41.7%,69.9%,48.8%,71.2%,21.6%,84.6%,75.1%,52%,78.5%,46.1%,87.2%,57.2%,69.6%
O=C(COc1ccc(NC(=O)Nc2ccc(Cl)c(Cl)c2)cc1)N=Nc1c(O)[nH]c2ccc(Cl)cc12,-19.5% (active),-42.8% (active),-5.99% (active),-61.3% (active),14.1%,-30.5% (active),-55.8% (active),-39.1% (active),-52.5% (active),-54.4% (active),-31.3% (active),4.71% (active),-76.6% (active),-66.5% (active),-53% (active),-12.3% (active),-61% (active),-90.2% (active),-72.2% (active),-71.2% (active)
COc1ccc2oc3c4[nH]c5ccccc5c4c4c(c3c2c1)C(=O)N(C(=O)OC(C)(C)C)C4=O,-19.9% (active),-1.92% (active),3.12% (active),-18% (active),4.57% (active),-14.6% (active),-30.7% (active),0.48% (active),11.6%,-40.9% (active),6.06% (active),3.78% (active),-24.9% (active),8.48% (active),-0.96% (active),4.9% (active),-26.7% (active),-24.8% (active),-52.9% (active),-44.6% (active)
Nc1nnc(-c2c[nH]c3ncc(Br)cc23)c(-c2c[nH]c3ccc(F)cc23)n1,33.3%,50.2%,50.5%,46.6%,25.7%,72.9%,50.5%,40.7%,39.2%,16.2%,44%,23%,13.7%,51.6%,40.9%,49%,35.1%,34.8%,44.9%,23.4%
C=C1CCC2C3(C)COC(c4ccccc4F)OC3CCC2(C)C1CC(O)C1=CCOC1=O (stereo not given),80%,83.6%,99.5%,88.2%,82.3%,55.5%,-50.3% (active),67.7%,14.7%,22.5%,67.2%,21.3%,92.9%,77.7%,50.7%,103%,77.2%,16.3%,75.1%,26.5%
Cc1sc(C(NC(=O)OCCn2c([N+](=O)[O-])cnc2C)C(F)(F)Cl)nc1-c1ccc(OC(F)(F)F)cc1 (stereo not given),-92% (active),-65.2% (active),-92.4% (active),-89.7% (active),-29.2% (active),-82% (active),-86.1% (active),-81.3% (active),-91.3% (active),-74.2% (active),-70.4% (active),0.935% (active),-75% (active),-94.8% (active),-88.6% (active),-38.6% (active),-98.8% (active),-92.4% (active),-73% (active),-67.5% (active)
C/C(=N\N=C\c1cc([N+](=O)[O-])ccc1Cl)c1ccc2c(c1)Nc1ccccc1S2,54.7%,53%,37.3%,15.7%,9.18% (active),54.1%,60.3%,29.3%,21.1%,61.3%,84.2%,57.1%,74.2%,49.9%,62.8%,80.4%,-28% (active),58.1%,81.5%,88.2%
CN(C)CCOc1ccc(C(=O)C2[C@H](c3ccc(Cl)cc3)[C@@H](c3ccccc3)NC23C(=O)Nc2ccccc23)cc1 (stereo not given in full),79.6%,72%,82.5%,84.2%,9.91% (active),21.4%,89.6%,48.1%,40.8%,-63.2% (active),66.6%,-51.5% (active),79.8%,49.5%,50.4%,78.1%,65.7%,82.8%,95.8%,45.2%
